Test [1] in a line: NCI Yeast Anticancer Drug Screen. Data for the rad50 strain (AID 155).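 Further: 0% = growth of vehicle-only cultures of the same strain.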 The following applies: S. cerevisiae rad50 strain growth inhibition, active compounds read high. In short, it runs like this:
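Genetically altered yeast (DNA repair pathway); compound treatment; growth inhibition vs vehicle ctrl.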

A short description of test [2]: NCI Yeast Anticancer Drug Screen. Data for the mec2-1 strain (AID 157). The following applies: S. cerevisiae mec2-1 strain, active compounds read high. The method in brief:
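Mutant yeast (mec2-1) grown with compound; growth inhibition relative to vehicle control reported.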

Test [3] is described as follows: NCI Yeast Anticancer Drug Screen. Data for the sgs1 mgt1 strain (AID 161).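 Further: 0% = growth of cultures given vehicle only.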 The conditions noted are these: S. cerevisiae sgs1 mgt1 strain, active compounds read high. In short, it runs like this:
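Percent growth inhibition was derived by comparing compound-exposed mutant yeast with vehicle-exposed cultures. The strain carries alterations in DNA damage repair.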

The nature of test [4]: NCI Yeast Anticancer Drug Screen. Data for the cln2 rad14 strain (AID 165).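 Further: 0% = growth equal to vehicle treated cultures.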 The conditions noted are these: S. cerevisiae cln2 rad14 strain, active compounds read high. In short, it runs like this: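 Readout is yeast growth inhibition versus vehicle-treated controls, using a strain with cln2 and rad14 alterations exposed to compound.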
Test [5] is described as follows: NCI Yeast Anticancer Drug Screen. Data for the bub3 strain (AID 167). The following applies: S. cerevisiae bub3 mutant strain, active compounds read high. The method in brief:
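Yeast carrying a defined mutation is treated with each compound, and growth is compared with that of vehicle-exposed cells to give inhibition.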

Test [6] is described as follows: NCI Yeast Anticancer Drug Screen. Data for the mlh1 rad18 strain (AID 175). The conditions noted are these: S. cerevisiae mlh1 rad18 strain growth inhibition, active compounds read high. In short, it runs like this:
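Genetically defined yeast (DNA repair-deficient) exposed to compounds; growth inhibition determined relative to vehicle.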

Setting [7] is: at 5.0 µM (retest, dose inferred, filed as 0.5).
The mark [8] stands for this setting: at 50.0 µM (retest, dose inferred, filed as 5.0).

About 79,000 compounds went through this panel and 15% of them were active in at least one assay; those are over-represented in the sample as a whole. Unmarked numbers belong to inactive results. Active and inactive are the calls of the source. No stated cut-off is given here; in the data, active means growth inhibition above about 70%; inactive means the rest.

For `O=C(/C(Cl)=N/O)c1ccc(-c2ccccc2)cc1`, the growth inhibition is 8% in test [1] (setting [7]); 97% (active) in test [1] (setting [8]); 99.3% (active) in test [1] (at 50.0 µM); 5% in test [2] (setting [7]); 98% (active) in test [2] (setting [8]); 59.4% in test [2] (at 50.0 µM). Further, the growth inhibition in test [3] (setting [7]) is 2%; in test [3] (setting [8]), 98% (active); in test [3] (at 50.0 µM) it was 95.5% (active); in test [4] (setting [7]), 15%; in test [4] (setting [8]), 93% (active); in test [4] (at 50.0 µM) it was 99.2% (active). The growth inhibition is 6% in test [5] (setting [7]); 97% (active) in test [5] (setting [8]); 99.7% (active) in test [5] (at 50.0 µM); 13% in test [6] (setting [7]); 97% (active) in test [6] (setting [8]); 99.3% (active) in test [6] (at 50.0 µM).

As for `CCOC(=O)C1=C(C(=O)c2ccccc2)C(c2cccc([N+](=O)[O-])c2)C(C(=O)c2ccccc2)=C(C(=O)OCC)N1`, the growth inhibition was -3% in test [1] (setting [7]); 60% in test [1] (setting [8]); 56.2% in test [1] (at 50.0 µM); 5% in test [2] (setting [7]); 33% in test [2] (setting [8]); 25.6% in test [2] (at 50.0 µM). The growth inhibition is 21% in test [3] (setting [7]); 36% in test [3] (setting [8]); 25.6% in test [3] (at 50.0 µM); -9% in test [4] (setting [7]); 27% in test [4] (setting [8]); 17% in test [4] (at 50.0 µM). Also, the growth inhibition in test [5] (setting [7]) is -7%; in test [5] (setting [8]), 63%; in test [5] (at 50.0 µM), 38.5%; in test [6] (setting [7]) it was -28%; in test [6] (setting [8]), 42%; in test [6] (at 50.0 µM), 67.7%.

For the compound `CC1(C=O)CCC23COC4(CCC5C6(C)CCC(OC7OCC(OC8OC(CO)C(O)C(OC9OC(CO)C(O)C(O)C9O)C8OC8OCC(O)C(O)C8O)C(O)C7OC7OC(CO)C(O)C(O)C7O)C(C)(C)C6CCC5(C)C4(C)CC2O)C3C1` (centres undefined), the growth inhibition in test [1] (setting [7]) is 22%; in test [1] (setting [8]), 93% (active); in test [1] (at 50.0 µM), 66.8%; in test [2] (setting [7]) it was 14%; in test [2] (setting [8]), 96% (active); in test [2] (at 50.0 µM), 85.2% (active). The growth inhibition is 9% in test [3] (setting [7]); 96% (active) in test [3] (setting [8]); 88.2% (active) in test [3] (at 50.0 µM); 18% in test [4] (setting [7]); 94% (active) in test [4] (setting [8]); 86.2% (active) in test [4] (at 50.0 µM). The growth inhibition is 16% in test [5] (setting [7]); 97% (active) in test [5] (setting [8]); 87.1% (active) in test [5] (at 50.0 µM); 22% in test [6] (setting [7]); 98% (active) in test [6] (setting [8]); 82.3% (active) in test [6] (at 50.0 µM).

Consider `CCCCCCCCCCCCSC(=N)N`, for which the growth inhibition is 86% (active) in test [1] (setting [7]); 98% (active) in test [1] (setting [8]); 51.3% in test [1] (at 50.0 µM); 21% in test [2] (setting [7]); 99% (active) in test [2] (setting [8]); 99% (active) in test [2] (at 50.0 µM). Moreover, the growth inhibition in test [3] (setting [7]) is 84% (active); in test [3] (setting [8]) it was 98% (active); in test [3] (at 50.0 µM), 46.5%; in test [4] (setting [7]), 20%; in test [4] (setting [8]), 98% (active); in test [4] (at 50.0 µM) it was 97.2% (active). Besides, the growth inhibition in test [5] (setting [7]) is 72% (active); in test [5] (setting [8]), 95% (active); in test [5] (at 50.0 µM), 98.7% (active); in test [6] (setting [7]), 49%; in test [6] (setting [8]), 99% (active); in test [6] (at 50.0 µM), 64.2%.

For `COc1ccc2c(c1)c(CC(=O)O)c(C)n2C(=O)c1ccc(Cl)cc1`, the growth inhibition in test [1] (setting [7]) was -1%; in test [1] (setting [8]) it was 37%; in test [1] (at 50.0 µM), 82.2% (active); in test [2] (setting [7]), 1%; in test [2] (setting [8]) it was 57%; in test [2] (at 50.0 µM) it was 48.2%. Also, the growth inhibition in test [3] (setting [7]) was 2%; in test [3] (setting [8]), 54%; in test [3] (at 50.0 µM), 88.7% (active); in test [4] (setting [7]), 1%; in test [4] (setting [8]) it was 32%; in test [4] (at 50.0 µM) it was 80.7% (active). Also, the growth inhibition in test [5] (setting [7]) was 1%; in test [5] (setting [8]), 30%; in test [5] (at 50.0 µM), 51.1%; in test [6] (setting [7]) it was -1%; in test [6] (setting [8]) it was 39%; in test [6] (at 50.0 µM), 72% (active).

On to `Cc1ccc2c(c1)sc(-c1ccc(N(C)C)cc1)[n+]2C`, for which the growth inhibition in test [1] (setting [7]) was 42%; in test [1] (setting [8]), 92% (active); in test [1] (at 50.0 µM) it was 90.7% (active); in test [2] (setting [7]) it was 45%; in test [2] (setting [8]) it was 96% (active); in test [2] (at 50.0 µM), 91.8% (active). Besides, the growth inhibition in test [3] (setting [7]) was 45%; in test [3] (setting [8]), 98% (active); in test [3] (at 50.0 µM), 91.8% (active); in test [4] (setting [7]), 74% (active); in test [4] (setting [8]), 98% (active); in test [4] (at 50.0 µM) it was 89.1% (active). Also, the growth inhibition was 67% in test [5] (setting [7]); 98% (active) in test [5] (setting [8]); 90.8% (active) in test [5] (at 50.0 µM); 24% in test [6] (setting [7]); 86% (active) in test [6] (setting [8]); 90.5% (active) in test [6] (at 50.0 µM).

With `COc1ccc(C(Cn2ccnc2)Sc2ccc(Cl)c(Cl)c2)cc1` (centres undefined), the growth inhibition was 74% (active) in test [1] (setting [7]); 97% (active) in test [1] (setting [8]); 92.9% (active) in test [1] (at 50.0 µM); 60% in test [2] (setting [7]); 97% (active) in test [2] (setting [8]); 93.8% (active) in test [2] (at 50.0 µM). Moreover, the growth inhibition in test [3] (setting [7]) is 72% (active); in test [3] (setting [8]), 97% (active); in test [3] (at 50.0 µM), 88.7% (active); in test [4] (setting [7]) it was 47%; in test [4] (setting [8]), 86% (active); in test [4] (at 50.0 µM) it was 90.7% (active). In addition, the growth inhibition in test [6] (setting [7]) was 81% (active); in test [6] (setting [8]), 96% (active); in test [6] (at 50.0 µM), 91.3% (active).

As to `O=[N+]([O-])CC(O)c1ccccc1` (centres undefined), the growth inhibition in test [1] (setting [7]) is 4%; in test [1] (setting [8]) it was 26%; in test [1] (at 50.0 µM) it was 98.4% (active); in test [2] (setting [7]), -1%; in test [2] (setting [8]) it was -3%; in test [2] (at 50.0 µM), 52.2%. For the same compound, the growth inhibition in test [3] (setting [7]) is -2%; in test [3] (setting [8]), 1%; in test [3] (at 50.0 µM) it was 50.2%; in test [4] (setting [7]), -2%; in test [4] (setting [8]) it was -1%; in test [4] (at 50.0 µM), 98.6% (active). Further, the growth inhibition was -2% in test [5] (setting [7]); 1% in test [5] (setting [8]); 50.9% in test [5] (at 50.0 µM); -2% in test [6] (setting [7]); 4% in test [6] (setting [8]); 51.9% in test [6] (at 50.0 µM).

For `O=C(/C=C/C(Cl)(Cl)Cl)Nc1ccc(Cl)cc1`, the growth inhibition in test [1] (setting [7]) is -6%; in test [1] (setting [8]) it was 16%; in test [1] (at 50.0 µM), 71.8% (active); in test [2] (setting [7]), 42%; in test [2] (setting [8]), 21%; in test [2] (at 50.0 µM), 85% (active). Also, the growth inhibition in test [3] (setting [7]) was -4%; in test [3] (setting [8]), 43%; in test [3] (at 50.0 µM), 81% (active); in test [4] (setting [7]), 25%; in test [4] (setting [8]), 8%; in test [4] (at 50.0 µM), 77.5% (active). Further, the growth inhibition is 9% in test [5] (setting [7]); 3% in test [5] (setting [8]); 75.9% (active) in test [5] (at 50.0 µM); 18% in test [6] (setting [7]); 64% in test [6] (setting [8]); 85% (active) in test [6] (at 50.0 µM).

On to `C=[CH][Sn]([CH]=C)([O]c1cccc2cccnc12)[O]c1cccc2cccnc12`, for which the growth inhibition was 27% in test [1] (setting [7]); 36% in test [1] (setting [8]); 87.3% (active) in test [1] (at 50.0 µM); 25% in test [2] (setting [7]); 34% in test [2] (setting [8]); 92.7% (active) in test [2] (at 50.0 µM). Further, the growth inhibition in test [3] (setting [7]) was 91% (active); in test [3] (setting [8]), 98% (active); in test [3] (at 50.0 µM), 82.8% (active); in test [5] (setting [7]), 87% (active); in test [5] (setting [8]), 98% (active); in test [5] (at 50.0 µM) it was 89.8% (active). The figures for the growth inhibition in test [6] (setting [7]), in test [6] (setting [8]) and in test [6] (at 50.0 µM) were 30%, 60% and 87.7% (active), respectively.

Source of the values: PubChem BioAssay (NCI).
